Source: PubChem (National Center for Advancing Translational Sciences (NCATS))
The sample as a whole holds a higher share of hits than the screen did.
Rango-impB inh = qHTS Assay for Inhibitors of Rango (Ran-regulated importin-beta cargo) - Importin beta complex formation | actives 0.031% (n = 340,000) | AID 540263, 2011 | Potency, µM (top dose mostly 92.2 µM), without a hit: top-dose inhibition of complex formation | Rango CFP/YFP FRET sensor + importin beta, 45 min | Importin subunit beta-1 (Homo sapiens), Q14974;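 also: potency is read from the fitted curve at half-maximal effect; 0% = DMSO wells and 100% = buffer wells lacking importin beta; nearly all actives have a fitted effect of over 15% in size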
Target sequence (Q14974 whole entry, looked up): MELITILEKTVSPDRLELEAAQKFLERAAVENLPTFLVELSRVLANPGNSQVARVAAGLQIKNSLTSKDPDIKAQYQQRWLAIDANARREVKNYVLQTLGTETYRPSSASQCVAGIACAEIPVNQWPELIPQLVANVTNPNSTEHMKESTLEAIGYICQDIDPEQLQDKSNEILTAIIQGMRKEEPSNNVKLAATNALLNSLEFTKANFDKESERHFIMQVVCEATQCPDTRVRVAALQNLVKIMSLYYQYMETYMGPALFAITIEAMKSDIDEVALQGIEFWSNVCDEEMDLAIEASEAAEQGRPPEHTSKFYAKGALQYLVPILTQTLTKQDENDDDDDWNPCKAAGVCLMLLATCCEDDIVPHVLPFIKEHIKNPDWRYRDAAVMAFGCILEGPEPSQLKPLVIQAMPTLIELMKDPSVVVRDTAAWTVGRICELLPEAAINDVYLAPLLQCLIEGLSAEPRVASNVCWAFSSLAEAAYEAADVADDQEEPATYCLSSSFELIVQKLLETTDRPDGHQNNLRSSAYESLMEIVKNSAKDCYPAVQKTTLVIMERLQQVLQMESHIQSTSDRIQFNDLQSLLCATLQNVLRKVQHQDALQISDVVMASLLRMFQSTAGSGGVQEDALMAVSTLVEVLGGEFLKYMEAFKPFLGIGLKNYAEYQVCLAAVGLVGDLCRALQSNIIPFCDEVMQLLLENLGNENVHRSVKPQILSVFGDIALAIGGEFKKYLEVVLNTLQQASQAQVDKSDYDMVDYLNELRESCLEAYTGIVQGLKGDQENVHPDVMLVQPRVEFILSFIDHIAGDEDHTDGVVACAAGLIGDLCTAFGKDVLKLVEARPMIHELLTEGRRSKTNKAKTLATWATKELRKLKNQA
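FRET biosensor Rango (snurportin 1 IBB between N-terminal EYFP and C-terminal Cerulean), 50 nM in PBS/1 mM DTT/0.02% Tween-20/0.1% BSA, preincubated 5 min RT with compound; 0.125 microM importin beta added, 45 min RT, CFP/YFP FRET ratio read.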
MBNL1-CUG inh = qHTS Assay for Inhibitors of MBNL1-poly(CUG) RNA binding | AID 2675, 2010 | TR-FRET MBNL1-His/biotin-(CUG)12 binding, 665/545 ratio | Muscleblind-like protein 1 (Homo sapiens), Q9NR56 | Potency, µM (doses to about 57.5 µM), without a hit: at the top dose activity change, negative = inhibition, most hits filed as inhibitors | actives 0.036% (n = 280,000); active = well fitted inhibition curve with a large enough effect in the signal ratio, with a control signal flat, not every such curve was filed as active; inconclusive = small, poorly fitted or top-dose-only effect, or effect the other way, or a change in a side signal; inactive = no such curve, though single readings can be large or run the other way; the % refers to the signal ratio; also: potency is read from the fitted curve at half-maximal effect; % is scaled to controls: 0 for no effect and ±100 for the full control effect
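TR-FRET between His-tagged MBNL1 and biotin-(CUG)12 RNA, detected with Tb anti-His antibody (0.055 ng/ul) and streptavidin-XL665 (5 nM), 60 min at room temperature. Compounds titrated 92 nM to 58 uM; 665/545 nm ratio normalized to buffer and complex controls.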
CBFb RUNX1 block = qHTS Assay for Compounds Blocking the Interaction Between CBF-beta and RUNX1 for the Treatment of Acute Myeloid Leukemia; AID 1477, 2009; Potency, µM (doses to about 59.8 µM), inactives show at the highest dose activity, negative = inhibition, hits mostly inhibitors; AlphaScreen CBFb-His/RUNX1-biotin binding, biochemical; 230,000 tested, under 10 active; Runt-related transcription factor 1 (Homo sapiens) + Core-binding factor subunit beta …; active = well fitted curve in the direction sought with a large enough effect; inconclusive = small, poorly fitted or top-dose-only effect, or effect the other way, or another doubt; inactive = no such curve, though single readings can be large or run the other way; also: % of control where 0% means no effect
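Compounds were screened at multiple concentrations against a preformed CBF-beta(His)/RUNX1(biotin) complex (30 nM of each) for 15 min at room temperature, followed by 90 min with nickel and streptavidin beads and AlphaScreen reading.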
ClpP mod = qHTS Assay for Activators of ClpP; purified B. subtilis ClpP, FRET peptide cleavage, 20 min; Potency, µM (highest dose often 57.5 µM), without a hit: at the highest dose activity change, negative = active; actives 1.9% (n = 340,000); AID 651965, 2013; active = well fitted falling curve with a large enough effect; inconclusive = small, poorly fitted or top-dose-only effect; inactive = no such curve, though single readings can be large or run the other way; also: potency is read from the fitted curve at half-maximal effect; the source files actives as falling curves though it sought activators and does not explain the sign; nearly all actives have a fitted effect of over 65% in size
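ClpP 10 microg/mL final, pH 8 Tris/KCl buffer with BSA, glycerol, Tween-20; compound pinned in; FRET-FV substrate; RT 20 min; Ex320/Em430; ΔFRET vs ADEP 5.8 microM, DMSO, no enzyme.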
Rango dissoc inh = qHTS Assay for Inhibitors of RanGTP induced Rango (Ran-regulated importin-beta cargo) - Importin beta complex dissociation; Snurportin-1 (Homo sapiens) + GTP-binding nuclear protein Ran (Homo sapiens) + Importin …; Biochemical FRET Rango-importin beta, RanGTP-induced dissociation; Potency, µM (doses to about 46.1 µM), inactives show at the highest dose activity change, negative = inhibition; actives 0.071% (n = 340,000); also: potency is read from the fitted curve at half-maximal effect; % of control where 0% means no effect; nearly all actives have a fitted effect of over 45% in size
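Recombinant Rango FRET biosensor (EYFP–snurportin 1 IBB–cerulean CFP10) at 0.1 uM premixed with 0.25 uM importin beta in PBS, 1 mM DTT, 0.02% Tween-20, 0.1% BSA. Compound added 5 min; RanGTP-RCC1 (0.6 uM Ran, 2 mM GTP, 0.2 uM RCC1) then triggers release, read at 45 min.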
An asterisk follows results filed as active; ? = inconclusive; . = no result given. Unless noted, calls follow the shape of the full dose curve.

SMILES	Rango-impB inh	MBNL1-CUG inh	CBFb RUNX1 block	ClpP mod	Rango dissoc inh
Clc1ccc(CCNC(c2cccc(Cl)c2)c2nnc(-c3ccccc3)o2)cc1 (stereo unspecified)	.	.	.	-9%	.
O=C(Nc1ccc2nc(SCC(=O)N3CCOCC3)sc2c1)c1cccc(Cl)c1	.	.	.	-1%	.
O=C(O)c1cc(N2C(=O)C3C4C=CC(C4)C3C2=O)ccc1NCc1cccnc1 (stereo unspecified)	-1%	-22%	1%	35µM*	-8%
Clc1cccc(N2CCN(c3c4c(nc5nncn35)CCC4)CC2)c1	.	.	.	-1%	.
O=C1C(=O)N(C2CCNCC2)CCN1Cc1ccccc1	.	.	.	4%	.
COc1cc(C2CC(=O)Nc3c2c(=O)n(C)c2ncnn32)cc(OC)c1OC (stereo unspecified)	.	.	.	-8%	.
CCOC(=O)c1sc2nc(N3CCOCC3)c3c(c2c1N)CCC3	-1%	?	9%	97%	-4%
CCCCCC1CCC(c2ccc(C(N)=O)cc2)CC1 (stereo unspecified)	1%	0%	-1%	-3%	-16%
COc1ccc(CCC(=O)NC2CC(=O)N(c3ccc(OC)cc3)C2)cc1 (stereo unspecified)	.	.	.	-1%	.
COc1cc2[nH]c(=O)n(CCC(=O)NC3CCCC3)c(=O)c2cc1OC	4%	-2%	2%	28µM*	3%
CCOc1cc(-c2nc(-c3ccc(-c4ccc(OC)cc4)nc3OC)no2)cc(OCC)c1OCC	.	.	.	62%	.
CSc1nnc(-c2sc(-c3ccccc3)nc2C)n1C	1%	27%	1%	25µM*	-1%
COc1ccc(OC)c2c1CCC2=O	?	1%	-8%	32µM*	-14%
Cc1ccc(-c2nc(P(=O)(c3ccccc3)c3ccccc3)c(N3CCOCC3)o2)cc1	0%	24%	0%	-10%	-6%
Cc1[nH]c2ccc(C(=O)N3CCN(c4ccccc4F)CC3)cc2c1C	.	.	.	-2%	.
CCOc1ccc(-c2cn3c(n2)sc2cc(C(=O)N4CCCC(C)C4)ccc23)cc1 (stereo unspecified)	.	.	.	-26%	.
CCS(=O)(=O)NCCc1cc2ccc(C)cc2[nH]c1=O	?	-4%	0%	28µM*	-14%
C[N+]1(CC(=O)c2ccc(Cl)c(Cl)c2)CCOCC1	.	.	.	-1%	.
Cc1ccccc1S(=O)(=O)Oc1ccccc1C(=O)Oc1ccccc1	-5%	0%	22%	25µM*	17%
COc1cc(/C=c2\[nH]c(=O)/c(=C/c3cc(OC)c(OC)c(OC)c3)[nH]c2=O)cc(OC)c1OC	.	.	.	2%	.
CCOC(=O)c1oc2cc(O)cc(C)c2c1C	-5%	.	.	13µM*	11%
CCNc1cc(S(=O)(=O)C(F)(F)F)ccc1N	3%	?	2%	1%	2%
CCOC(=O)C1CCN(C(=O)COC(=O)c2oc3ccc(OC)cc3c2C)CC1	1%	.	.	4%	-1%
Cc1nnc(NCc2ccco2)c2ccccc12	0%	-7%	4%	25µM*	-2%
COCCN1C2=C(C(=O)CC(C)(C)C2)C(c2ccc(OC)c(OC)c2)C2=C1CC(C)(C)CC2=O	?	20%	.	10µM*	-28%
SMILES	Rango-impB inh	MBNL1-CUG inh	CBFb RUNX1 block	ClpP mod	Rango dissoc inh
Cc1nnc(SCc2ccccc2Cl)c2cc3occc3n12	.	.	.	-5%	.
Cc1ccc2c(c1)-c1c(cnc3cc(-c4ccc(Cl)cc4)nn13)CO2	.	.	.	18µM*	.
CCCNC(=O)Nc1nc2ccccc2s1	0%	-3%	7%	0%	24%
C#CC1(O)CCC2C3CCc4cc(O)cc(C)c4C3CCC21C (stereo unspecified)	0%	.	.	32µM*	-1%
CCN(C(=O)Cn1nc(Cc2ccncc2)c2ccccc2c1=O)c1ccc(OC)cc1	.	.	.	2%	.
COc1cccc(-c2cc(C(F)(F)F)nc(-n3nc(C)c(Br)c3C)n2)c1	.	.	.	-18%	.
Cc1cc(=O)oc2cc(OCC3CC(c4ccc(Cl)cc4)=NO3)ccc12 (stereo unspecified)	0%	-3%	3%	28µM*	2%
CC(O)Cn1ccccc1=N (stereo unspecified)	0%	1%	8%	16µM*	11%
N#Cc1c(N2CCOCC2)nc(-c2ccco2)c2c1CCCC2	?	9%	?	35µM*	-29%
CCSc1nc2ccccc2n1C(=O)/C=C/c1ccc(OC)c(OC)c1	-4%	21%	-25%	14µM*	-3%
O=C(COc1ccccc1)Nc1ccc(-c2nnc(-c3ccco3)o2)cc1	0%	4%	1%	20µM*	-4%
COc1ccc(N2CCN(C(=O)c3ccccc3NS(=O)(=O)c3ccc(C)cc3)CC2)cc1	-1%	3%	.	13µM*	-1%
O=C(Nc1ccon1)c1cnc2sccn2c1=O	6%	0%	-3%	20µM*	-9%
COc1ccc2cc3cc(C(=O)NCC4COc5ccccc5O4)oc3nc2c1 (stereo unspecified)	?	?	3%	35µM*	-17%
O=C(Nc1ccccc1)c1ccc(-c2ccc(Br)cc2)o1	-1%	113%	10%	-4%	5%
O=C(NCCc1ccccc1)c1cc(-c2ccc(Cl)cc2)on1	.	.	.	2%	.
COc1ccc(-c2csc(NC(=O)c3ccccc3NS(=O)(=O)c3ccc(F)c(F)c3)n2)cc1	0%	-2%	-5%	.	-14%
O=C(NC1CCCc2ccccc21)c1ccc(S(=O)(=O)N2CCOCC2)cc1 (stereo unspecified)	1%	-2%	6%	1%	-1%
Cc1nn(C)cc1C(C)NC(=O)c1cc(COc2cccc3cnccc23)on1 (stereo unspecified)	-1%	?	.	16µM*	-16%
COc1ccc(-c2nnc(N(C)C(=O)c3ccno3)s2)cc1	0%	?	2%	22µM*	6%
COc1ccc(CCNC(=O)c2cnc3sc(N4CCCC4)nn3c2=O)cc1OC	.	.	.	11µM*	.
CCOC(=O)C1CCN(c2nc3c(S(=O)(=O)c4ccc(Br)cc4)nnn3c3ccsc23)CC1	.	.	.	14µM*	.
